These results are taken from PubChem BioAssay AID463218 (Sanford-Burnham Center for Chemical Genomics, 2010).

Hit rate of the full screen: of about 4,400 compounds, about 3,700 (84%) were called active.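 Rule for the calls: active = inhibition above about 39% in either of two replicate wells at 20 µM (limit read from the data); inactive = the rest.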 The set was probably picked from earlier hits. A selection follows.

The nature of the experiment: growth inhibition of tim23-1 ts yeast, retest – luminescence, single concentration, confirmation (AID 463218).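 Note: temperature-sensitive tim23-1 mutant grown at 25 °C; 0% = DMSO wells with yeast and 100% = medium wells without yeast.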 As to conditions: S. cerevisiae tim23-1 growth, BacTiter-Glo luminescence, 24 h; at 20 µM; active compounds read high.
On to `Cc1ccccc1C1=N/C(=C/c2cccnc2)C(=O)O1`, for which the inhibition was 57% (active).

Consider `N/C(Cc1ccc([N+](=O)[O-])cc1)=N\OC(=O)COc1ccc2ccccc2c1`, for which the inhibition was 72.3% (active).

For the compound `O=C(c1cc(-c2cccc(O)c2)on1)N1CCc2ccccc2C1`, the inhibition was 48.2% (active).

For the compound `COc1cc([N+](=O)[O-])ccc1NC(=O)COC(=O)CCOc1ccc(C)cc1`, the inhibition was 64.7% (active).

Regarding `O=C(c1cc(-c2ccc(O)cc2)on1)N1CCCc2ccccc21`, the inhibition was 50.6% (active).

As for `Cc1ccc(C(=O)OC2=CC(=O)CC(C)(C)C2)cc1`, the inhibition was 38% (active).

Take `CC(=NCc1ccco1)C1=C(O)c2ccccc2C1=O`: the inhibition is 50.4% (active).

For the compound `Cc1[nH][nH]c(=O)c1C(c1ccc(-c2ccc(Cl)cc2)o1)c1c(C)[nH][nH]c1=O`, the inhibition was 62.4% (active).

Turning to `O=C(/C=C/Sc1ncn[nH]1)c1ccc(Cl)cc1`, the inhibition was 20.5% (inactive).

`Cc1ccccc1NCC(=O)N/N=C\c1ccc([N+](=O)[O-])s1`: the inhibition is 79.3% (active).

Regarding `COc1ccc(C(=O)Nc2ccccc2C(=O)N/N=C/c2ccccc2OC)cc1`, the inhibition is 72% (active).

Turning to `N#C/C(=C\c1cccnc1)C(=O)Nc1ccc(SC(F)F)cc1`, the inhibition is 65.7% (active).

As to `O=[N+]([O-])c1ccccc1S(=O)(=O)Nc1cccc2cccnc12`, the inhibition was 59.1% (active).

Consider `Cc1cccc(/C(N)=N/OC(=O)c2ccccc2Cl)c1`, for which the inhibition was 75.3% (active).

Turning to `COc1cc(Br)cc(/C=N/c2ncn[nH]2)c1O`, the inhibition is 85.5% (active).

Take `Cc1cccc(Oc2c([N+](=O)[O-])c(=O)n(C)c3ccccc23)c1`: the inhibition was 59.6% (active).

With `CCCc1nc2c(c(=O)c3ccccc3n2C)c(=O)n1C1CCCCCC1`, the inhibition is 58.9% (active).

Consider `c1ccc2cc(CCCc3cc4ccccc4cn3)ncc2c1`, for which the inhibition was 40.3% (active).

`CCN1C(=O)/C(=C2\SC(N3CCCCC3)=NC2=O)c2ccccc21`: the inhibition is 41.5% (active).

With `CCCc1c(C(=O)Nc2ccc(F)cc2)cnn1-c1ccccc1`, the inhibition is 30.4% (inactive).

As to `Cc1[nH]n(C(N)=S)c(=O)c1N=Nc1ccc(Cl)cc1Cl`, the inhibition was 70% (active).

As for `CC1(C)C=Cc2c(ccc3c2OC[C@@H](c2ccc(O)cc2O)C3)O1`, the inhibition is 29.5% (inactive).

With `O=Cc1cn(-c2ccccc2)nc1-c1ccccn1`, the inhibition is 57.2% (active).

As to `COc1cc(/C=C2/C(=O)ON=C2C)ccc1OCc1ccccc1F`, the inhibition is 55.5% (active).

`COc1ccc(/C(N)=N/OC(=O)CCCc2ccccc2)cc1`: the inhibition is 41.2% (active).

`Cc1ccc2c(c1)c1ncnc(N3CCc4ccccc4C3)c1n2C`: the inhibition was 45.2% (active).

As to `Cc1ccc(C(=O)COc2cccc(NC(=O)c3ccco3)c2)cc1`, the inhibition was 52.7% (active).

Take `c1ccc(-c2nnc3n2NC(c2ccc4c(c2)OCO4)S3)cc1` (stereo not drawn): the inhibition is 43.8% (active).

As to `O=C(Oc1c(-c2ccco2)oc2ccccc2c1=O)c1cccnc1`, the inhibition was 67.5% (active).

Consider `CCCNc1ncnc2sc(C)c(C)c12`, for which the inhibition is 27.9% (inactive).

As to `COc1ccc(-c2cc(C3CCN(c4ncccc4[N+](=O)[O-])CC3)[nH]n2)cc1`, the inhibition is 46% (active).

For `COc1ccc(C(C[N+](=O)[O-])n2nc(C)cc2C)cc1` (stereo not drawn), the inhibition was 62% (active).

For the compound `Oc1ccc2ccccc2c1C=Nc1ccccc1`, the inhibition is 65.5% (active).

With `Cc1ccccc1OCC(=O)Nc1ccc(N2CCN(C(=O)C(C)C)CC2)c(Cl)c1`, the inhibition is 76.3% (active).

For `Cc1nc2sc(C(=O)c3ccccc3)c(N)c2c2c1CCCC2`, the inhibition was 54.4% (active).

Take `O=C1CSC(=S)N1c1ccc(Cl)c(Cl)c1`: the inhibition was 76% (active).

Turning to `Cc1onc(NC(=O)c2ccc([N+](=O)[O-])o2)c1Br`, the inhibition was 50.6% (active).

Turning to `O=C(NC(=S)NC1CCCCC1)c1ccc(Cl)cc1`, the inhibition was 53.2% (active).

`Cc1cc2ncn(CCCCOc3ccccc3)c2cc1C`: the inhibition was 27.3% (inactive).

For the compound `O=[N+]([O-])c1ccc(C=Nc2ccc(Cl)cc2Cl)s1`, the inhibition was 77.5% (active).

On to `COc1cc(/C=C2/C(=O)ON=C2C)ccc1OCc1cccc(F)c1`, for which the inhibition was 53.9% (active).

In the case of `COc1ccc(-c2nc3cc(C)ccn3c2NC2CCCCC2)cc1SC1CCCCC1`, the inhibition is 48.6% (active).

For the compound `CCc1ccc2oc(-c3ccc(N)cc3)nc2c1`, the inhibition was 58.8% (active).

As to `CC1(C)C2CCC1(C)C(OC(=O)c1ccc(O)cc1)C2` (stereo not drawn), the inhibition was 58% (active).

Turning to `COc1cccc(C2Nc3cccc4cccc(c34)N2)c1`, the inhibition was 77.5% (active).

For `O=C(NCc1ccc2c(c1)OCO2)c1c(O)nc2sccn2c1=O`, the inhibition was 66.3% (active).

In the case of `Cc1ccc(-c2nn(C(C)(C)C)c3ncnc(N)c23)cc1`, the inhibition was 65.7% (active).

For the compound `O=c1c2ccccc2[nH]c(=S)n1CCN1CCC(=C(c2ccc(F)cc2)c2ccc(F)cc2)CC1`, the inhibition was 41.8% (active).

For the compound `CC[C@]1(C(=O)OC)[C@H]2C(=O)N(Cc3ccccc3)C(=O)[C@H]2[C@H]2CN=C(SCc3ccc(Cl)cc3)N21`, the inhibition was 31.4% (inactive).

With `O=C1c2cccc3c([N+](=O)[O-])ccc(c23)C(=O)N1CC1CCCO1` (stereo not drawn), the inhibition is 86.2% (active).

For the compound `COc1ccc2nc(NC(=O)NC3CCCCC3)sc2c1`, the inhibition was 53.1% (active).

As to `CCN1/C(=C\c2ccc3ccccc3[n+]2CC)Sc2cc(C)ccc21`, the inhibition was 64.8% (active).

As for `CN(C(=O)CC(NC(=O)c1ccccc1)(c1ccccc1)c1ccccc1)c1ccccc1`, the inhibition is 44.1% (active).

For `O=[N+]([O-])c1ccc2c(c1)Nc1nc3ccccc3nc1N2`, the inhibition is 48.9% (active).

As to `Cc1ccc(N=Cc2c(O)cc(C)oc2=O)c(C)c1`, the inhibition was 12.4% (inactive).

Consider `CCCC(=O)N1CCN(c2nnc(-c3ccc(C)cc3)c3ccccc23)CC1`, for which the inhibition is 16% (inactive).

Turning to `O=c1oc(-c2ccccc2NS(=O)(=O)c2ccc(Cl)cc2)nc2ccccc12`, the inhibition is 56% (active).

As to `N/C(=N\OC(=O)CC1CCCCC1)c1ccccc1`, the inhibition was 53.1% (active).

As for `Cc1oc2c(c1C(=O)N1CCOCC1)C(=O)c1ccccc1C2=O`, the inhibition was 59.5% (active).

On to `COc1ccc(/C=C2/C(=O)N(c3ccccc3)N=C2C)c(OC)c1`, for which the inhibition was 49.5% (active).

For the compound `CCC(=O)Nc1nc(C)c(C(=O)Nc2cccc(Cl)c2)s1`, the inhibition was 75.2% (active).

As for `CC(C)Cn1c(N)c(C(=O)NCc2cccs2)c2nc3ccccc3nc21`, the inhibition was 46.1% (active).

Regarding `Cc1cccc(C)c1N1C(=O)CN(Cc2ccccc2)C1=S`, the inhibition is 44.8% (active).

On to `Cn1c(=O)c(C(=O)Nc2ncccn2)c(O)c2ccccc21`, for which the inhibition is 53.4% (active).

As for `COC(=O)c1c(NC(=O)CSc2nncs2)sc2c1CCCCC2`, the inhibition is 46.1% (active).

`O=C1Oc2ccccc2C(=O)/C1=C/c1ccccc1O`: the inhibition is 89% (active).

Consider `O=c1c2cc(Br)ccc2nc(-c2cccc(Cl)c2)n1O`, for which the inhibition was 60.2% (active).

Turning to `O=C(Nc1cccc(F)c1)NC1CCCCCCC1`, the inhibition was 39.9% (active).

As for `CC(=NCc1ccc2c(c1)OCO2)C1=C(O)c2ccccc2C1=O`, the inhibition was 67.6% (active).

Turning to `C=CCNC(=O)c1ccc2c3n(nc2c1)-c1ccc(C)cc1CO3`, the inhibition is 75.2% (active).

In the case of `C[C@@H]1C(c2ccc(F)cc2)=NN(c2ccc(Br)cc2)[C@H]1C(=O)N1CCOC1=O`, the inhibition was 44.6% (active).

Take `Cc1cc(Nc2ccc(Br)cc2)nc2ccccc12`: the inhibition was 68.2% (active).

Regarding `CCCc1[nH]nc2c1C(c1ccc(Br)s1)C(C#N)=C(N)O2` (stereo not drawn), the inhibition was 73.6% (active).
